# Source: PubChem BioAssay (NCATS)
# Records with an inconclusive call do not appear. Entries that show only a call come without a potency. Values without a mark were called inactive. The source made the active and inactive calls. Calls follow the shape of the dose curve; as a rule, active = well fitted inhibition curve with a large enough effect; inconclusive = small, poorly fitted or top-dose-only effect; inactive = no such curve, though single readings can be large or run the other way. Where a SMILES comes first, the peptide text is derived from it. [ ]: non-standard residue; d: D form. dPhe(4-Cl) = N[C@H](Cc1ccc(Cl)cc1)C(=O)O; d2Nal = N[C@H](Cc1ccc2ccccc2c1)C(=O)O; dCit = NC(=O)NCCC[C@@H](N)C(=O)O; d3Pal = N[C@H](Cc1cccnc1)C(=O)O
# Experiments:
# [1] = tested on: Zika virus NS2B-NS3 protease (unlinked complex); experiment: Primary screen GU Rhodamine qHTS for Zika virus inhibitors: Unlinked NS2B-NS3 protease assay (AID 1347159); details: Recombinant ZIKV NS2B-NS3 protease, Rhodamine110 substrate fluorescence; series mostly up to 107 µM; also: nearly all actives have a fitted effect of over 60% in size; also: potency is read from the fitted curve at half-maximal effect
# Method in brief: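 Enzyme 25 nM in Tris-HCl pH 8.0 + 0.01% Tween 20; compounds up to 114 microM, 15 min RT dark; + Rhod110 substrate 1.5 microM; read t0 and 15 min; delta fluorescence → % inhibition → 4-parameter Hill fit.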
# [2] = tested on: Zika virus NS2B-NS3 protease (linked construct); experiment: Primary screen NINDS Rhodamine qHTS for Zika virus inhibitors (AID 1347160); details: purified NS2B-NS3 protease, Rhodamine110 substrate fluorescence; series mostly up to 57.1 µM; also: nearly all actives have a fitted effect of over 55% in size
# Method in brief: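 Enzyme (25 nM, linked NS2B-NS3) was preincubated 15 min with compound in 10 mM Tris-HCl pH 8.0, 0.01% Tween 20. Rhodamine110 substrate (1.5 microM) was then added and fluorescence read at start and after 15 min.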
smiles,measurement,setting,value
COC(=O)C1=C2Nc3ccccc3C23CCN2CCCC(C(C)O)(C1)C23 (centres undefined),Potency,[1],inactive
same,Potency,[2],inactive
CC1COC(Nc2ccc3ncnc(Nc4ccc(OCc5nccs5)c(Cl)c4)c3c2)=N1 (centres undefined),Potency,[1],inactive
same,Potency,[2],inactive
C=CC(C)(C)c1[nH]c2ccccc2c1C[C@@H]1NC(=O)[C@H](Cc2c[nH]c3ccccc23)NC1=O,Potency,[1],inactive
same,Potency,[2],inactive
CNC12CC3C[C@@](C)(C1)C[C@](C)(C3)C2,Potency,[1],inactive
same,Potency,[2],inactive
CN[C@@H]1[C@H](O[C@H]2[C@H](O[C@@H]3[C@@H](O)[C@H](O)[C@@H](N=C(N)N)[C@H](O)[C@H]3N=C(N)N)O[C@@H](C)[C@]2(O)C=O)O[C@@H](CO)[C@H](O)[C@H]1O,Potency,[1],inactive
same,Potency,[2],inactive
CCOC(=O)CCN(C(=O)c1ccc2c(c1)nc(CNc1ccc(C(=N)N)cc1)n2C)c1ccccn1,Potency,[1],inactive
same,Potency,[2],inactive
CC1(C)CC[C@]2(C(=O)OC3OC(CO)C(O)C(O)C3O)CC[C@]3(C)C(=CCC4[C@@]5(C)CC[C@H](OC6OC(C(=O)O)C(O)C(OC7OC(CO)C(O)C(O)C7O)C6O)C(C)(C)C5CC[C@]43C)C2C1 (some centres undefined),Potency,[1],inactive
same,Potency,[2],inactive
CC1(C)CC[C@]2(C(=O)O[C@@H]3O[C@H](CO[C@@H]4O[C@H](CO)[C@@H](O)[C@H](O)[C@H]4O[C@@H]4O[C@H](CO)[C@H](O)[C@H](O)[C@H]4O)[C@@H](O)[C@H](O[C@@H]4O[C@H](CO)[C@@H](O)[C@H](O)[C@H]4O)[C@H]3O)CC[C@]3(C)C(=CCC4[C@@]5(C)CC[C@H](O[C@@H]6OC[C@@H](O)[C@H](O)[C@H]6O)[C@@](C)(C(=O)O)C5CC[C@]43C)[C@@H]2C1 (some centres undefined),"activity change, negative = inhibition",[1],20.2% [at 19.1 µM]
same,"activity change, negative = inhibition",[2],-4.93% [at 10.7 µM]
CC(=O)N[C@H](Cc1ccc2ccccc2c1)C(=O)N[C@H](Cc1ccc(Cl)cc1)C(=O)N[C@H](Cc1cccnc1)C(=O)N[C@@H](CO)C(=O)N[C@@H](Cc1ccc(O)cc1)C(=O)N[C@H](CCCNC(N)=O)C(=O)N[C@@H](CC(C)C)C(=O)N[C@@H](CCCN=C(N)N)C(=O)N1CCC[C@H]1C(=O)N[C@H](C)C(N)=O (Ac-[d2Nal][dPhe(4-Cl)][d3Pal]SY[dCit]LRP[dA]-NH2),Potency,[1],inactive
same,Potency,[2],inactive
C=C1CCC2C(C)(C)C(O)CCC2(C)C1CCC(C)CCOC(C)=O (centres undefined),Potency,[1],22.4 µM (active)
same,Potency,[2],inactive
CNC(C)C(=O)NC(C(=O)N1CCCC1c1nc(C(=O)c2ccc(F)cc2)cs1)C1CCCCC1 (centres undefined),Potency,[1],inactive
same,Potency,[2],inactive
CC1(C)CC(=O)C2=C(C1)NC(=S)NC2c1cccc(O)c1 (centres undefined),Potency,[1],inactive
same,Potency,[2],inactive
CC1C(=O)OCC2=CCN3CCC(OC(=O)C(C)(O)C1(C)O)C23 (centres undefined),Potency,[1],inactive
same,Potency,[2],inactive
COc1ccc(N(C)c2nc(C)nc3ccccc23)cc1,Potency,[1],inactive
same,Potency,[2],inactive
CC(C)C[C@H](CC(=O)NO)C(=O)N[C@@H](Cc1ccc2ccccc2c1)C(=O)N[C@@H](C)C(=O)NCCN,Potency,[1],inactive
same,Potency,[2],inactive
C=CC[C@]12C[C@@H](OC)C(=O)C(OC)=C1O[C@@H](c1cc(OC)c3c(c1)OCO3)[C@@H]2C,Potency,[1],inactive
same,Potency,[2],inactive
CC(=O)O[C@@](C)(C(=O)/C=C/C(C)(C)O)[C@H]1[C@H](O)C[C@@]2(C)[C@@H]3CC=C4[C@@H](C=C(O)C(=O)C4(C)C)[C@]3(C)C(=O)C[C@]12C,Potency,[1],inactive
same,Potency,[2],inactive
CC1COC2(OC3CC4C5CC(O[C@@H]6O[C@H](C)[C@@H](O[C@@H]7O[C@@H](C)[C@H](O)[C@@H](O)[C@H]7O)[C@H](O)[C@H]6O)C6CC(O)CCC6(C)C5CCC4(C)C3C2C)C(O)C1 (some centres undefined),Potency,[1],inactive
same,Potency,[2],inactive
CON(C)C(=O)[C@H](O)[C@H](Cc1ccccc1)NC(=O)c1cc2cc(Cl)ccc2[nH]1,Potency,[1],inactive
same,Potency,[2],inactive
C/C=C1\[C@H](O[C@@H]2O[C@H](CO)[C@@H](O)[C@H](O)[C@H]2O)OC=C(C(=O)OC)[C@H]1CC(=O)O,Potency,[1],inactive
same,Potency,[2],inactive
C[C@@H]1C(=O)O[C@H]2C[C@]34[C@H]5C[C@@H](C(C)(C)C)[C@]36[C@@H](OC(=O)[C@H]6O)O[C@]4(C(=O)O5)[C@]21O,Potency,[1],inactive
same,Potency,[2],inactive
CC1=CC(=O)C2C(C)(C)CCC[C@]2(C)[C@H]1CO (some centres undefined),Potency,[1],inactive
same,Potency,[2],inactive
COc1ccc(-c2nc(-c3ccc(-c4cccc(Cl)c4)o3)[nH]c2-c2ccc(OC)cc2)cc1,Potency,[1],inactive
same,Potency,[2],inactive
CC(C)=CCC[C@](C)(O[C@@H]1O[C@H](CO)[C@@H](O)[C@H](O)[C@H]1O)[C@H]1CC[C@]2(C)[C@@H]1[C@H](O)CC1[C@@]3(C)CC[C@H](O)C(C)(C)C3[C@@H](O[C@@H]3O[C@H](CO)[C@@H](O)[C@H](O)[C@H]3O[C@@H]3OC[C@@H](O)[C@H](O)[C@H]3O)C[C@]12C (some centres undefined),Potency,[1],inactive
same,Potency,[2],inactive
C=C1CCC2C(C(C)(C)O)CCC2(C)CC(O)C(=C)CCC1O (centres undefined),Potency,[1],inactive
same,Potency,[2],inactive
Cc1cc(C)c(Nc2ccnc(Nc3ccc(C#N)cc3)n2)c(C)c1,Potency,[1],inactive
same,Potency,[2],inactive
C[C@@H]1C(=O)O[C@H]2[C@H](O)C34[C@H]5C[C@@H](C(C)(C)C)C36[C@@H](OC(=O)[C@@H]6O)O[C@@]4(C(=O)O5)[C@@]12O (some centres undefined),Potency,[1],inactive
same,Potency,[2],inactive
Cn1nnc(-c2ccc(-c3ccc(N4C[C@H](CO)OC4=O)cc3F)cn2)n1,Potency,[1],inactive
same,Potency,[2],inactive
COc1cccc(C(=O)N2CCN(C(=O)COc3cccc(C)c3)CC2)c1OC,Potency,[1],inactive
same,Potency,[2],inactive
COc1cc2c(cc1O)[C@H](c1ccc(O[C@@H]3O[C@H](CO)[C@@H](O)[C@H](O)[C@H]3O)c(OC)c1)[C@@H](CO)[C@](O)(CO)C2,Potency,[1],inactive
same,Potency,[2],inactive
Cc1oc2ccccc2c1CNC(=O)NCc1cccs1,Potency,[1],inactive
same,Potency,[2],inactive
Cn1cc(S(=O)(=O)c2ccc(Cl)cc2)c2cccc(N3CCNCC3)c21,Potency,[1],inactive
same,Potency,[2],inactive
CC(=O)C=C=C1C(C)(C)CC(O[C@@H]2O[C@H](CO)[C@@H](O)[C@H](O)[C@H]2O)CC1(C)O (some centres undefined),Potency,[1],inactive
same,Potency,[2],inactive
COc1ccc2[nH]c3c(-c4cccc5ccccc45)nccc3c2c1,Potency,[1],inactive
same,Potency,[2],inactive
C[C@@H]1C[C@@H](O)[C@@]23CO[C@@H](O)[C@@H]2CCC[C@@H]3[C@@]12C[C@@H](c1ccoc1)OC2=O,Potency,[1],inactive
same,Potency,[2],inactive
CC[C@H](NC(=O)[C@H](CS(=O)(=O)CC1CC1)N[C@@H](c1ccc(F)cc1)C(F)(F)F)C(=O)C(=O)NC1CC1,Potency,[1],inactive
same,Potency,[2],inactive
Cc1ccc(C(=O)N(CCCN)C(c2oc3cc(Cl)ccc3c(=O)c2Cc2ccccc2)C(C)C)cc1 (centres undefined),Potency,[1],inactive
same,Potency,[2],inactive
CC(C)C(CO)Nc1nc(Nc2ccc(C(=O)O)c(Cl)c2)c2ncn(C(C)C)c2n1 (centres undefined),Potency,[1],inactive
same,Potency,[2],inactive
CC(=O)OC12COC1CC(O)C1(C)C(=O)C(O)C3=C(C)C(OC(=O)C(O)C(NC(=O)OC(C)(C)C)c4ccccc4)CC(O)(C(OC(=O)c4ccccc4)C21)C3(C)C (centres undefined),Potency,[1],inactive
same,Potency,[2],inactive
CNC(=O)c1ccccc1Nc1cc(Nc2ccc(N3CCOCC3)cc2OC)ncc1C(F)(F)F,Potency,[1],inactive
same,Potency,[2],inactive
Cc1nc2sc(C(=O)NCc3ccncc3)c(N)c2c(C)c1Cl,Potency,[1],inactive
same,Potency,[2],inactive
O=C(Cc1ccc(-c2ccccc2)cc1)NC1CCC1,Potency,[1],inactive
same,Potency,[2],inactive
C=C1C(=O)O[C@@H]2[C@H]1CCC(C)=C1CCC(=O)O[C@]12C,Potency,[1],inactive
same,Potency,[2],inactive
CC(=O)N1CCN(Cc2ccc([C@H](C)Nc3nccc(N4C(=O)OC[C@@H]4C(C)C)n3)cc2)CC1,Potency,[1],inactive
same,Potency,[2],inactive
COC(=O)N[C@H](C(=O)N1[C@@H]2CC[C@@H](C2)[C@H]1c1nc2ccc(-c3ccc4c(c3)C(F)(F)c3cc(-c5cnc([C@@H]6CCC7(CC7)N6C(=O)[C@@H](NC(=O)OC)C(C)C)[nH]5)ccc3-4)cc2[nH]1)C(C)C,Potency,[1],inactive
same,Potency,[2],inactive
CC(C)O[C@@H]1O[C@H](CO)[C@@H](O)[C@H](O)[C@H]1O,Potency,[1],inactive
same,Potency,[2],inactive
CC1CCC2C(C)(C)[C@@H](O)CC[C@]2(C)C12Cc1c(O)cc3c(c1O2)CN(C(CCC(=O)O)C(=O)O)C3=O (some centres undefined),Potency,[1],inactive
same,Potency,[2],inactive
CCCCNc1ccc(-c2ccc(CN3CCOCC3)cn2)c(NC2CCC(O)CC2)c1 (centres undefined),Potency,[1],inactive
same,Potency,[2],inactive
C=CC1(C)CC(OC(=O)/C(C)=C\COC(C)=O)C(C(=C)C(=O)O)C(O)C1C(=C)CO (centres undefined),Potency,[1],inactive
same,Potency,[2],inactive
C[C@H](O)[C@H](O)/C=C/c1cccc(O)c1CO,Potency,[1],inactive
same,Potency,[2],inactive
CNS(=O)(=O)CC1CCC(N(C)c2ncnc3[nH]ccc23)CC1 (centres undefined),Potency,[1],inactive
same,Potency,[2],inactive
Cc1ccc([N+](=O)[O-])cc1S(=O)(=O)N(C)/N=C/c1cnc2ccc(Br)cn12,Potency,[1],inactive
same,Potency,[2],inactive
CC1(C)CCC2(C(=O)OC3OC(CO)C(O)C(O)C3O)CCC3(C)C(=CCC4C5(C)CCC(OC6OC(C(=O)O)C(OC7OC(CO)C(O)C(O)C7O)C(OC7OC(CO)C(O)C(O)C7O)C6O)C(C)(C)C5CCC43C)C2C1 (centres undefined),Potency,[1],inactive
same,Potency,[2],inactive
CC(C)[C@@H]1C(=O)N(S(C)(=O)=O)[C@@H]2CCN(C(=O)/C=C/CN3CCCCC3)[C@H]21,Potency,[1],inactive
same,Potency,[2],inactive
COC(=O)CCc1cc2ccoc2c(OC)c1O[C@@H]1O[C@H](CO)[C@@H](O)[C@H](O)[C@H]1O,Potency,[1],inactive
same,Potency,[2],inactive
C[C@@H]1C[C@@H]([C@@H](O)C(C)(C)O)O[C@H]2C[C@@]3(C)C(=C12)C[C@H](O)[C@H]1[C@@]2(C)CCC(=O)C(C)(C)C2CC[C@@]13C (some centres undefined),Potency,[1],inactive
same,Potency,[2],inactive
CC1OC(OC2C(CO)OC(OCC3OC(OC(=O)C45CCC(C)(C)CC4C4=CCC6C7(C)CCC(OC8OC(CO)C(O)C(OC9OC(CO)C(O)C(O)C9O)C8O)C(C)(C)C7CCC6(C)C4(C)CC5)C(O)C(O)C3O)C(O)C2O)C(O)C(O)C1OC1OC(CO)C(O)C(O)C1O (centres undefined),"activity change, negative = inhibition",[1],10.6% [at 19.1 µM]
same,outcome,[2],inactive [at 10.7 µM]
